Experimental data from the supplement of paper PMC7695840.

Key:
[1] = test system: Staphylococcus aureus MW2 delta-mecA (mecA-); test: normalized GFP fluorescence (growth of mecA- strain) (fraction of control range); higher = more growth of mecA- strain; conditions: compound concentration: 150 uM; cefoxitin: subinhibitory; fluorescent label: GFP
How it was run: (§1)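 Compound at 150 μM (1.5% DMSO) in 1536-well plates received 5 µL/well of pre-induced S. aureus MW2 cells mixed 1:1, gene-carrying with DsRed and gene-deleted with GFP, in LB with a daily-set subinhibitory antibiotic dose, single replicate. After 20 h unshaken at 37 °C, 90% humidity, DsRed (540/590) and GFP (485/520) were measured and scaled per plate between single-strain control medians. Plates with high untreated ratios and rows with DsRed/GFP >10 were excluded.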

[2] = test system: Staphylococcus aureus MW2 (mecA+); test: normalized DsRed fluorescence (growth of mecA+ strain) (fraction of control range); higher = more growth of mecA+ strain; conditions: compound concentration: 150 uM; cefoxitin: subinhibitory; fluorescent label: DsRed
How it was run: as §1

SMILES | normalized GFP fluorescence [1] | normalized DsRed fluorescence [2]
COc1ccc(C[C@@H]2c3cc(OC)c(OC)cc3CC[N@+]2(C)CCC(=O)OCCCCCOC(=O)CC[N@@+]2(C)CCc3cc(OC)c(OC)cc3[C@H]2Cc2ccc(OC)c(OC)c2)cc1OC [Cisatracurium besylate (Nimbex)] | 0.62 | 0.713
N[C@H]1C(O)O[C@H](CO)[C@@H](O)[C@@H]1O (stereo partly specified) | 0.468 | 0.564
C[C@@H]1C/C=C/C=C/C=C/C=C/[C@H](O[C@@H]2O[C@H](C)[C@@H](O)[C@H](N)[C@@H]2O)C[C@@H]2O[C@](O)(C[C@@H](O)C[C@H]3O[C@@H]3/C=C/C(=O)O1)C[C@H](O)[C@H]2C(=O)O | 0.448 | 0.753
CCN(CC)CCNC(=O)c1cc(Cl)c(N)cc1OC | 0.639 | 0.756
CCN1CC(CCN2CCOCC2)C(c2ccccc2)(c2ccccc2)C1=O (stereo unspecified) | 0.294 | 0.634
Cc1ccc(S(=O)(=O)NC(=O)NN2CCCCCC2)cc1 | 0.372 | 0.655
C[C@]12CCC(=O)C=C1[C@@H]1C[C@@H]1[C@H]1[C@@H]3[C@@H]4C[C@@H]4[C@@]4(CCC(=O)O4)[C@@]3(C)CC[C@@H]12 | 0.162 | 0.65
CN1C(C(=O)Nc2ccccn2)=C(O)c2sc(Cl)cc2S1(=O)=O | 0.116 | 0.318
N[C@@H](Cc1c[nH]c2ccccc12)C(=O)O | 0.368 | 0.604
O=C1C(O)=C([C@H]2CC[C@H](c3ccc(Cl)cc3)CC2)C(=O)c2ccccc21 [Atovaquone (Atavaquone)] | 0.714 | 0.498
NC12CC3CC(CC(C3)C1)C2 | 0.453 | 0.794
Cc1ccc(=O)n(-c2ccccc2)c1 [Pirfenidone] | 0.368 | 0.778
COC(=O)N[C@H](C(=O)N1CCC[C@H]1c1ncc(-c2ccc(-c3ccc(-c4cnc([C@@H]5CCCN5C(=O)[C@@H](NC(=O)OC)C(C)C)[nH]4)cc3)cc2)[nH]1)C(C)C | 0.242 | 0.788
Cc1ncc(C[n+]2csc(CCO)c2C)c(N)n1 | 0.111 | 1.23
CC(C)(S)[C@@H](N)C(=O)O | 0.302 | 1.21
NS(=O)(=O)c1cc2c(cc1Cl)NC(C1CC3C=CC1C3)NS2(=O)=O (stereo unspecified) | 0.463 | 0.69
CC(C)C[C@H](NC(=O)[C@H](CCc1ccccc1)NC(=O)CN1CCOCC1)C(=O)N[C@@H](Cc1ccccc1)C(=O)N[C@@H](CC(C)C)C(=O)[C@@]1(C)CO1 [Carfilzomib (PR-171)] | 0.271 | 1.11
O=C(O)c1cc(-c2ccc(F)cc2F)ccc1O | 0.0802 | 0.298
O=NN(CCCl)C(=O)NC1CCCCC1 | 0.569 | 0.767

SMILES | normalized GFP fluorescence [1] | normalized DsRed fluorescence [2]
NCCCCCC(=O)O | 0.967 | 0.727
O=C(CCCN1CCC(O)(c2ccc(Cl)cc2)CC1)c1ccc(F)cc1 | 0.45 | 1.19
O=C(CCCN1CCC(O)(c2ccc(Br)cc2)CC1)c1ccc(F)cc1 | 0.243 | 1.21
C[C@H]1C[C@@H]2[C@H]([C@@H](O)C[C@@]3(C)[C@H]2CC[C@]3(O)C(=O)COC(=O)CCC(=O)O)[C@@]2(C)C=CC(=O)C=C12 | 0.634 | 0.526
CC(=O)[C@H]1CC[C@H]2[C@@H]3CCC4=CC(=O)CC[C@]4(C)[C@H]3CC[C@]12C | 0.278 | 0.415
CCOC(=O)O[C@]1(C(=O)COC(=O)CC)CC[C@H]2[C@@H]3CCC4=CC(=O)C=C[C@]4(C)[C@H]3[C@@H](O)C[C@@]21C | 0.129 | 1.07
C=C1/C(=C\C=C2/CCC[C@]3(C)[C@@H]([C@H](C)CCCC(C)(C)O)CC[C@@H]23)C[C@@H](O)C[C@@H]1O [Calcitriol (Rocaltrol)] | -0.00685 | 1
CN(C)CCCOc1nn(Cc2ccccc2)c2ccccc12 | 0.19 | 1.11
CN(C)CC[C@@H](c1ccc(Cl)cc1)c1ccccn1 | 0.307 | 0.588
CCCSc1nc(N[C@@H]2C[C@H]2c2ccc(F)c(F)c2)c2nnn([C@@H]3C[C@H](OCCO)[C@@H](O)[C@H]3O)c2n1 [Ticagrelor] | -0.0296 | -0.0335
Nc1ncnc2c1ncn2[C@@H]1O[C@H](COP(=O)(O)O)[C@@H](O)[C@H]1O | 0.4 | 0.484
CC1(C)S[C@@H]2[C@H](NC(=O)COc3ccccc3)C(=O)N2[C@H]1C(=O)O | 0.0184 | 0.0783
CN(C/C=C/c1ccccc1)Cc1cccc2ccccc12 | 0.0944 | 1.02
CC(=O)[C@H]1CC[C@H]2[C@@H]3C[C@H](C)C4=CC(=O)CC[C@]4(C)[C@H]3[C@@H](O)C[C@]12C | 0.258 | 0.378
O[C@H]1[C@H](O)[C@@H](O)[C@H](O)[C@@H](O)[C@H]1O | 0.236 | 0.698
COc1cc(NS(=O)(=O)c2ccc(N)cc2)nc(OC)n1 | 0.338 | 1.32
C[n+]1ccccc1/C=N/O | 0.332 | 0.9
Nc1nc(Cl)nc2c1ncn2[C@H]1C[C@H](O)[C@@H](CO)O1 [Cladribine] | 0.546 | 0.824
Nc1nc(O)c2ncn(CCC(CO)CO)c2n1 | 0.331 | 0.941
